The results in this text go back to PubChem BioAssay (NCATS).

Inconclusive results are not listed. Where a call stands in place of a potency, no number is given. Calls of active or inactive are those of the source. Unless noted, calls follow the shape of the dose curve; as a rule, active = well fitted inhibition curve with a large enough effect; inconclusive = small, poorly fitted or top-dose-only effect; inactive = no such curve, though single readings can be large or run the other way.

Tyrosine-protein phosphatase non-receptor type substrate 1 (Homo sapiens) + Leukocyte surface antigen CD47 (Homo sapiens), sequence (P78324 whole entry, looked up): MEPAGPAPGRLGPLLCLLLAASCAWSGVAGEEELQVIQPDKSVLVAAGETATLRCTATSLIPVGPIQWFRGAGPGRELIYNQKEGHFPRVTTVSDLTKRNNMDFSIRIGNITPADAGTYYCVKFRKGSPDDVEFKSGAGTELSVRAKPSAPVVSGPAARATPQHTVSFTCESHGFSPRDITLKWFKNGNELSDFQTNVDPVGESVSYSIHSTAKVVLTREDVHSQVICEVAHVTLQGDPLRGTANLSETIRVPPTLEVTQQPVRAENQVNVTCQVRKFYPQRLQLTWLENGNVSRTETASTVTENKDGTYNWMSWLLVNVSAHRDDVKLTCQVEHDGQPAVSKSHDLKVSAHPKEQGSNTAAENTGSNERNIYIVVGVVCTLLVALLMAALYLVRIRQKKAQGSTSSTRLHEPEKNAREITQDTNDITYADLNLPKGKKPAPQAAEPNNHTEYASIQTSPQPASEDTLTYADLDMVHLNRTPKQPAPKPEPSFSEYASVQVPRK
Tyrosine-protein phosphatase non-receptor type substrate 1 (Homo sapiens) + Leukocyte surface antigen CD47 (Homo sapiens), sequence (Q08722 whole entry, looked up): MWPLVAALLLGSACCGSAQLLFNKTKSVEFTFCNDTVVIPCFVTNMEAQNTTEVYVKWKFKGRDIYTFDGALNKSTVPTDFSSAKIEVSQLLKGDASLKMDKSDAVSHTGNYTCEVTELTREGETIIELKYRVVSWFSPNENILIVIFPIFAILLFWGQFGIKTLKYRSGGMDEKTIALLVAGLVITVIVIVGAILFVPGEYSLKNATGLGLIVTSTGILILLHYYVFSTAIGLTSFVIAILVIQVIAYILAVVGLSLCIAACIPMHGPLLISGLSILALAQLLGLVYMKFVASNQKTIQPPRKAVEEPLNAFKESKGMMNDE

System in the first test: not listed separately
The test can be described thus: NS1 protein of Zika virus - qHTS assay to identify small molecule inhibitors in human HEK 293 cells (AID 1347053). Also: nearly all actives have a fitted effect of over 55% in size. Also: potency is read from the fitted curve at half-maximal effect. To be noted: HEK293 ZIKV MR766 infection, NS1 TR-FRET, 24 h; series mostly up to 46.1 µM. In outline:
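HEK 293 cells, seeded 20 h at 37 C, were pretreated with compound 1 h, then infected with ZIKV MR766 (MOI = 0.5) for 24 h. NS1 was read by TR-FRET with two anti-NS1 antibodies, normalized to uninfected and infected wells.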
A general note: Quantitative high-throughput screening tests each substance at several concentrations.
Turning to `C[N+]1(C)C2CC(OC(=O)[C@H](CO)c3ccccc3)CC1C1OC12` (some centres undefined), the Potency result is “inactive”.

Consider `COc1ccc(NC(=O)/C=C/c2ccc(Cl)cc2)cc1`, for which the Potency result is “inactive”. `COc1cc(OC)c(/C=C2/C(=O)Nc3ccccc32)c(OC)c1`: the Potency entry was “inactive”. Consider `COc1ccnc2c1CCCCC2S(=O)c1nc2ccccc2[nH]1` (centres undefined), for which the Potency result is “inactive”. Regarding `Fc1cccc(/C=N/N=C/c2cccc(F)c2)c1`, the Potency result was “inactive”. Still for that read-out and setting: as for `CN=c1nc(-c2ccccc2)n(-c2ccccc2)s1`, the entry is “inactive”; as for `CCCCCCCCCCCCOCCO`, “inactive”; as for `Cc1cn([C@H]2CC(N=[N+]=[N-])[C@@H](CO)O2)c(=O)[nH]c1=O` (some centres undefined), “inactive”. Same read-out and setting: for `COc1ccccc1CN[C@@H]1CCCN[C@@H]1c1ccccc1` the value was “inactive”; for `O=c1cc(-c2ccccc2)oc2c(O)c(O)ccc12`, “inactive”. Same read-out and setting: as for `CC[C@H]1OC(=O)[C@H](C)C(O[C@H]2C[C@@](C)(OC)[C@@H](O)[C@H](C)O2)[C@H](C)[C@@H](OC2O[C@H](C)C[C@H](N(C)C)[C@H]2O)[C@](C)(O)C[C@@H](C)CN(C)[C@H](C)[C@@H](O)[C@]1(C)O` (some centres undefined), the entry is “inactive”; as for `O=C(Nc1ccncc1)c1cc([N+](=O)[O-])ccc1Cl`, “inactive”; as for `CC1(C)S[C@@H]2[C@H](NC(=O)[C@H](N)c3ccccc3)C(=O)N2[C@H]1C(=O)O`, “inactive”. Consider `CCOC(=O)C1=C(C)NC(C)=C(C(=O)OCC)C1c1c(F)c(F)c(F)c(F)c1F`, for which the Potency result is “inactive”. As for `COc1cc(OC)cc(-c2cc3cnc(N)nc3nc2NC(=O)NC(C)(C)C)c1`, the Potency entry is “inactive”. On the same count and under the same terms, as for `O=C(CCc1ccncc1)NNC(=O)N1Cc2ccccc2Oc2ccc(Cl)cc21`, the entry is “inactive”; as for `Brc1cc2c(cc1[C@H]1Nc3ccccc3[C@H]3C=CC[C@H]31)OCO2`, “inactive”; as for `O=C(CCN1CCN(CCO)CC1)N1c2ccccc2Sc2ccc(C(F)(F)F)cc21`, “inactive”. Regarding `NS(=O)(=O)c1ccc(-n2nc(C(F)(F)F)cc2-c2ccc(Cl)cc2)cc1`, the Potency result is “inactive”. Still for that read-out and setting: as for `COc1ccc(/C=C/c2nc(NCCCN(C)C)c3ccccc3n2)cc1`, the entry is “inactive”; as for `CN(C)CCC(c1ccc(Cl)cc1)c1ccccn1` (centres undefined), “inactive”. The same measure, in the same setting: for `COc1ccc(Br)cc1S(=O)(=O)NC(=O)/C=C/c1ccccc1Cc1ccc2ccccc2c1` the value was “inactive”; for `N[C@H](CCCP(=O)(O)O)C(=O)O`, “inactive”; for `O=C(O)Cc1ccc2c(c1)C(=O)c1ccccc1CO2`, “inactive”. The same measure, in the same setting: for `O=C1NC(O)=NC1(c1ccccc1)c1ccccc1` the value was “inactive”; for `O=C(c1ccc(Cl)cc1)N1CCN(c2ccc([N+](=O)[O-])c3ncccc23)CC1`, “inactive”; for `CS(=O)(=O)c1ccc(-n2nc(C(F)(F)F)cc2-c2ccc(F)cc2)cc1`, “inactive”. Turning to `CC[C@H]1OC(=O)[C@H](C)[C@@H](O[C@H]2C[C@@](C)(OC)[C@@H](O)[C@H](C)O2)[C@H](C)[C@@H](O[C@@H]2O[C@H](C)C[C@H](NC)[C@H]2O)[C@](C)(O)C[C@@H](C)CN(C)[C@H](C)[C@@H](O)[C@]1(C)O`, the Potency entry was “inactive”. As for `CNCC[C@H](Oc1ccc(C(F)(F)F)cc1)c1ccccc1`, the Potency result is “inactive”. Same read-out and setting: for `S=c1[nH]c(-c2ccccc2)cn1-c1ccccc1` the value was “inactive”; for `C#C[C@]1(O)CC[C@H]2[C@@H]3CCC4=Cc5oncc5CC4(C)[C@H]3CCC21C` (some centres undefined), “inactive”; for `O=C1NCc2c1c1c3ccccc3[nH]c1c1[nH]c3ccccc3c21`, “inactive”. The same measure, in the same setting: for `O=C(O)/C=C\C(=O)O` the value was “inactive”.

With `COc1ccc(-c2cc(=O)c3c(O)c(OC)c(OC)cc3o2)cc1O`, the Potency entry was “inactive”. Regarding `CC12C(=O)OC(=O)C1(C)C1CCC2O1` (centres undefined), the Potency was 3.98 µM (active).

Turning to `S=C(S)OC1CC2CC1C1CCCC21` (centres undefined), the Potency result is “inactive”. Same read-out and setting: for `CO[C@H]1O[C@@H]2O[C@]3(C)CC[C@@H]4[C@@H](C)CC[C@H]([C@H]1C)[C@]24OO3` the value was “inactive”; for `O=C(NOCC1CC1)c1cc(Br)c(F)c(F)c1Nc1ccc(I)cc1Cl`, “inactive”.

A further test has as its target Tyrosine-protein phosphatase non-receptor type substrate 1 (Homo sapiens) + Leukocyte surface antigen CD47 (Homo sapiens) (UniProt P78324+Q08722). As to the kind of experiment: CD47-SIRPalpha protein protein interaction - LANCE assay qHTS validation (AID 1347057; active = well fitted curve in the direction sought with a large enough effect in the signal ratio, with a control signal flat, not every such curve was filed as active; the % refers to the signal ratio). To be noted: Recombinant CD47-His / biotin-SIRPalpha, TR-FRET ratio; series mostly up to 38.3 µM. In outline:
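First, His-tagged CD47 and Eu-labelled anti-His antibody met the compound for 30 min; next, site-specifically biotinylated SIRPalpha was added for 30 min; finally streptavidin-APC was added before reading the TR-FRET ratio.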
(TR-FRET usually uses a lanthanide donor and a delayed reading to cut background.)
For the compound `C[N+]1(C)C2CC(OC(=O)[C@H](CO)c3ccccc3)CC1C1OC12` (some centres undefined), the Potency result is “inactive”. Same read-out and setting: as for `COc1ccc(NC(=O)/C=C/c2ccc(Cl)cc2)cc1`, the entry is “inactive”.

Regarding `Fc1cccc(/C=N/N=C/c2cccc(F)c2)c1`, the Potency entry was “inactive”. `CN=c1nc(-c2ccccc2)n(-c2ccccc2)s1`: the Potency result is “inactive”.

Turning to `Cc1cn([C@H]2CC(N=[N+]=[N-])[C@@H](CO)O2)c(=O)[nH]c1=O` (some centres undefined), the Potency result is “inactive”.

In the case of `COc1ccccc1CN[C@@H]1CCCN[C@@H]1c1ccccc1`, the Potency entry is “inactive”. Take `CC[C@H]1OC(=O)[C@H](C)C(O[C@H]2C[C@@](C)(OC)[C@@H](O)[C@H](C)O2)[C@H](C)[C@@H](OC2O[C@H](C)C[C@H](N(C)C)[C@H]2O)[C@](C)(O)C[C@@H](C)CN(C)[C@H](C)[C@@H](O)[C@]1(C)O` (some centres undefined): the Potency entry was “inactive”. Still for that read-out and setting: as for `O=C(Nc1ccncc1)c1cc([N+](=O)[O-])ccc1Cl`, the entry is “inactive”; as for `CCOC(=O)C1=C(C)NC(C)=C(C(=O)OCC)C1c1c(F)c(F)c(F)c(F)c1F`, “inactive”. Consider `COc1cc(OC)cc(-c2cc3cnc(N)nc3nc2NC(=O)NC(C)(C)C)c1`, for which the Potency result is “inactive”. The same measure, in the same setting: for `O=C(CCc1ccncc1)NNC(=O)N1Cc2ccccc2Oc2ccc(Cl)cc21` the value was “inactive”; for `Brc1cc2c(cc1[C@H]1Nc3ccccc3[C@H]3C=CC[C@H]31)OCO2`, “inactive”.

Take `NS(=O)(=O)c1ccc(-n2nc(C(F)(F)F)cc2-c2ccc(Cl)cc2)cc1`: the Potency result was “inactive”.

Regarding `COc1ccc(Br)cc1S(=O)(=O)NC(=O)/C=C/c1ccccc1Cc1ccc2ccccc2c1`, the Potency result was “inactive”. Take `N[C@H](CCCP(=O)(O)O)C(=O)O`: the Potency result is “inactive”.

Regarding `O=C1NC(O)=NC1(c1ccccc1)c1ccccc1`, the Potency entry is “inactive”. Still for that read-out and setting: as for `O=C(c1ccc(Cl)cc1)N1CCN(c2ccc([N+](=O)[O-])c3ncccc23)CC1`, the entry is “inactive”.

As for `CS(=O)(=O)c1ccc(-n2nc(C(F)(F)F)cc2-c2ccc(F)cc2)cc1`, the Potency result was “inactive”. Same read-out and setting: as for `CC[C@H]1OC(=O)[C@H](C)[C@@H](O[C@H]2C[C@@](C)(OC)[C@@H](O)[C@H](C)O2)[C@H](C)[C@@H](O[C@@H]2O[C@H](C)C[C@H](NC)[C@H]2O)[C@](C)(O)C[C@@H](C)CN(C)[C@H](C)[C@@H](O)[C@]1(C)O`, the entry is “inactive”. As for `S=c1[nH]c(-c2ccccc2)cn1-c1ccccc1`, the Potency entry was “inactive”. In the case of `O=C1NCc2c1c1c3ccccc3[nH]c1c1[nH]c3ccccc3c21`, the Potency result is “inactive”.

`COc1ccc(-c2cc(=O)c3c(O)c(OC)c(OC)cc3o2)cc1O`: the Potency entry is “inactive”.

In the case of `CC12C(=O)OC(=O)C1(C)C1CCC2O1` (centres undefined), the Potency result is “inactive”. In the case of `S=C(S)OC1CC2CC1C1CCCC21` (centres undefined), the Potency entry was “inactive”. As to `CO[C@H]1O[C@@H]2O[C@]3(C)CC[C@@H]4[C@@H](C)CC[C@H]([C@H]1C)[C@]24OO3`, the Potency entry was “inactive”.

Turning to `O=C(NOCC1CC1)c1cc(Br)c(F)c(F)c1Nc1ccc(I)cc1Cl`, the Potency entry was “inactive”.
